PubChem BioAssay AID686978 (National Center for Advancing Translational Sciences (NCATS), 2013)
Values joined by “and” are separate entries in the source; they are usually repeats but may differ in a detail not shown here. Equal entries are not always repeated. The whole screen tested about 420,000 compounds, of which about 64,000 (15%) were called active. Not shown: some 27% with an inconclusive outcome. Not all results are given here. Unmarked numbers belong to inactive results. Calls come from the whole dose curve; as a rule, active = well fitted inhibition curve with a large enough effect; inconclusive = small, poorly fitted or top-dose-only effect; inactive = flat fitted curve, though single readings scatter.

Experiment: qHTS for Inhibitors of human tyrosyl-DNA phosphodiesterase 1 (TDP1): qHTS in cells in absence of CPT; note: nearly all actives have a fitted effect of over 55% in size
Settings: DT40 Tdp1-/- hTDP1 cells, no CPT, ATP luminescence, 48 h; activity change, negative = growth inhibition: at 46.2 µM (top of the series)
In short: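 Camptothecin absent (DMSO only). Human TDP1-complemented DT40 knockout cells, 400 cells/well, 37 °C for minimum 48 hr; ATP measured via CellTiter-Glo, 30 min dark incubation, luminescence.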
% is set by controls: 0 for no effect and ±100 for the full control effect; potency is the fitted concentration of half-maximal effect.

First: CCc1ccccc1NC(=O)c1ccc(F)c(S(=O)(=O)NC2CCCCCC2)c1
Second: COc1ccccc1CNC(=O)C1CCN(S(=O)(=O)c2ccc3c(c2)OCCO3)CC1
The “activity change, negative = growth inhibition” value of the first is higher: -7.92% for the first, -18% for the second.

Compared with `CCc1ccc(OCC(O)CN2CCN(CCO)CC2)cc1` (stereo not drawn), `CCc1ccc(NC(=O)CN2C(=O)CSC2=O)cc1` is lower in “activity change, negative = growth inhibition” value: 5.07% for the first, -14.3% for the second.

First: COc1ccc(N(CC(=O)N2CCOCC2)S(=O)(=O)c2ccccc2)cc1Cl
Second: O=C(Nc1cc(-c2nc3ccccc3o2)ccc1Cl)c1cc([N+](=O)[O-])ccc1N1CCOCC1
The “activity change, negative = growth inhibition” value of the first is higher: -12.2% for the first, -23.6% for the second.

First: Cc1cccc(OC(=O)c2sc3ncn(C)c(=O)c3c2C)c1
Second: Cc1nn(-c2ccccc2)c(C)c1NC(=O)COC(=O)c1cc(Cl)ccc1O
The “activity change, negative = growth inhibition” value of the first is lower: -8.1% for the first, -6.13% for the second.

Compared with `COCCNc1ncnc2c1nc1n2CCCC1`, `O=C(NCCCN1CCCCC1)C1CCCN(c2ncnc3c2nc2n3CCCCC2)C1` (stereo not drawn) is higher in “activity change, negative = growth inhibition” value: 0.903% for the first, 1.26% for the second.

First: COc1ccc(NC(=O)N2CCCC(C(=O)Nc3ccccc3OC)C2)cc1 (stereo not drawn)
Second: Cc1cccc(NC(=O)C2CCCN(C(=O)Nc3ccc(F)cc3)C2)c1C (stereo not drawn)
The “activity change, negative = growth inhibition” value of the first is higher: -1.09% for the first, -19% for the second.

Compared with `COc1cccc(NC(=O)C/C(C)=N/NC(=O)C2CCCCC2)c1`, `Cc1ccc(NNC(=O)C2CCC2)cc1C` is lower in “activity change, negative = growth inhibition” value: -4.86% for the first, -28.8% for the second.

First: CC(C)NC(=O)N1CC[C@@]2(CCCN(C(=O)c3cccn3C)C2)C1
Second: CCC(=O)N1c2ccccc2CC1C(=O)N1CCN(c2ccccc2)CC1 (stereo not drawn)
The “activity change, negative = growth inhibition” value of the first is higher: -10.1% for the first, -28% for the second.

First: CCOC(=O)c1c(S(=O)(=O)N2CCC(C(=O)NCc3ccccc3OC)CC2)c(C)n(C)c1C
Second: Cc1ccccc1CSCCNC(=O)C1CCN(S(=O)(=O)Cc2ccccc2)CC1
The “activity change, negative = growth inhibition” value of the first is lower: -5.74% for the first, 1.55% for the second.

First: Cc1cc(C)cc(-c2nnc(SCC(=O)NC3CC3)o2)c1
Second: Cc1c(CN2CCC(n3nccc3NC(=O)CCc3ccccc3)CC2)cnn1C
The “activity change, negative = growth inhibition” value of the first is lower: -2.32% for the first, 22.2% for the second.

Compared with `CC1=CC2=NC(=O)CC(C)(C(=O)N(CC(=O)NC(C)(C)C)Cc3ccccc3)N2C=C1` (stereo not drawn), `Cc1c(C(=O)NCCCc2ccccc2)cccc1[N+](=O)[O-]` is lower in “activity change, negative = growth inhibition” value: -4.59% for the first, -11.1% for the second.

Compared with `COC(=O)c1ccc(CSc2nnc(NC(C)C)s2)cc1`, `COc1ccc(CNc2nccs2)cc1` is higher in “activity change, negative = growth inhibition” value: -17.7% for the first, -1.94% for the second.

First: COc1ccc(-c2nc(CS(=O)CC(=O)NCc3ccccc3)c(C)o2)cc1OC (stereo not drawn)
Second: C/C=C/c1ccc(OCC(=O)OCC(=O)Nc2c(C)nn(-c3ccccc3)c2C)c(OC)c1
The “activity change, negative = growth inhibition” value of the first is higher: 6.91% for the first, -2.94% for the second.

Going from `Cc1ccc(CN2CCN(c3ncccn3)CC2)c(C)c1` to `Cc1ccc(Cl)cc1NC(=O)C1CCCN(c2cnccn2)C1` (stereo not drawn), the “activity change, negative = growth inhibition” value rises from -19.4% to -14.8%.

Going from `CC(C)(C)C(=O)Nc1c(Br)c(C2CC2)nn1-c1ccccc1` to `COC(C[C@@H]1O[C@@H]1C(=O)[C@@H](C)OCc1ccccc1)OC`, the “activity change, negative = growth inhibition” value rises from -3.93% to -0.475%.

Compared with `CCOC(=O)c1[nH]cnc1C(=O)NC1CCCCC1`, `Cn1nnc2cc(C(=O)NCCC3=CCCCC3)ccc21` is lower in “activity change, negative = growth inhibition” value: -10.9% for the first, -28% for the second.

Going from `COc1ccc(-n2nc3c(c2NC(=O)c2ccc(N4C(=O)CCC4=O)cc2)CSC3)cc1` to `CC(=O)N1C(=O)/C(=C2\SC(=S)N(NC(=O)c3ccc(O)cc3)C2=O)c2ccccc21`, the “activity change, negative = growth inhibition” value falls from -4.48% to -6.31%.

First: CCOCCCn1c(NN)nc2ccccc2c1=O
Second: CCC(=O)OCCNc1nc(-c2ccccc2)nc2ccccc12
The “activity change, negative = growth inhibition” value of the first is lower: -24.6% for the first, -21.2% for the second.

Compared with `Cc1ccccc1-c1nc(N(C)Cc2ccco2)c2ccccc2n1`, `Cc1cnc(CNc2nc(-c3cccnc3)nc3ccccc23)cn1` is higher in “activity change, negative = growth inhibition” value: -43.2% for the first, -8.11% for the second.

Going from `O=C(COc1ncnc2ccccc12)NC(=O)NCc1ccccc1` to `Cc1ccc(C(=O)NNc2ncnc3ccccc23)cc1`, the “activity change, negative = growth inhibition” value falls from 0.729% to -11.2%.

First: Brc1nc2ncnc(NCc3ccco3)c2[nH]1
Second: Cc1ccnc(Nc2nc3ccccc3s2)n1
The “activity change, negative = growth inhibition” value of the first is lower: -25.7% for the first, -12.8% for the second.

Going from `CCOC(=O)c1nnn(CC(=O)Nc2cccc(F)c2)c1C(=O)OCC` to `CCC(CC)C(=O)Nc1ccc(S(=O)(=O)Nc2nccs2)cc1`, the “activity change, negative = growth inhibition” value rises from -21.9% to -15.6%.

Compared with `CCCCn1c(N)c(N2CCOCC2)c(=O)n(CC(=O)NCCc2ccccc2)c1=O`, `CCCCC(=O)OC1=CN(Cc2ccccc2)S(=O)(=O)c2ccccc21` is lower in “activity change, negative = growth inhibition” value: 28.4% for the first, -25.3% for the second.

Compared with `COc1ccccc1-c1c(C#N)c(N)nc2c1CCC2`, `Cc1ccc2nsnc2c1NC(=O)c1ccccc1[N+](=O)[O-]` is higher in “activity change, negative = growth inhibition” value: -24.4% for the first, -17.5% for the second.

Going from `O=C(Nc1ccccc1Cl)O/N=C(/c1ccccc1)c1ccccn1` to `Cc1ccnc(NC(=O)c2ccc(Cl)c([N+](=O)[O-])c2)c1`, the “activity change, negative = growth inhibition” value falls from -5.77% to -16.4%.

First: O=C(NCCC1=CCCCC1)c1ccc(-n2cncn2)cc1
Second: O=C(Nc1cccnc1)c1ccc(Cl)c([N+](=O)[O-])c1
The “activity change, negative = growth inhibition” value of the first is higher: 10.9% for the first, -18.2% for the second.

For `CCOC(=O)Cc1cccc(-c2cc(CCCCCCc3ccc(O[C@H]4O[C@H](COC(C)=O)[C@@H](OC(C)=O)[C@H](OC(C)=O)[C@@H]4OC(C)=O)c(-c4cccc(CC(=O)OCC)c4)c3)ccc2O[C@H]2O[C@H](COC(C)=O)[C@@H](OC(C)=O)[C@H](OC(C)=O)[C@@H]2OC(C)=O)c1`, the “activity change, negative = growth inhibition” value was -2.24%.

In the case of `CCCN(CCC)C(=O)C1CCCN(c2ncnc3c2nc2n3CCCCC2)C1` (stereo not drawn), the Potency is reported as 20.6 µM (active).
With `COc1cccc(NC(=O)C2CCCN(c3ncnc4c3nc3n4CCCCC3)C2)c1` (stereo not drawn) the Potency was 20.6 µM (active).
For `COc1ccc(-c2nc(CN3CCN(c4ncccn4)CC3)c(C)o2)cc1C`, the Potency was 20.6 µM (active).
In the case of `Cc1nn(-c2ccccc2)c(C)c1NC(=O)COc1ccc(Cl)cc1Cl`, the Potency is reported as 9.2 µM (active).
In the case of `O=C(O)Cc1ccc(-c2ccccc2)cc1`, the Potency is reported as “inactive”.
For `CCOCCCNc1nc(-c2ccccc2)nc2ccccc12`, the Potency was 14.6 µM (active).
For `c1ccc(-c2nc(NCc3ccco3)c3ccccc3n2)cc1`, the Potency was 23.1 µM (active).
With `COc1ccc(CNc2ncnc3ccccc23)cc1` the Potency was 0.651 µM (active).
In the case of `c1coc(CNc2ncnc3ccccc23)c1`, the Potency is reported as 12.6 µM (active) and 5.17 µM (active).
With `c1ccc(CCC2=NCCn3cccc32)cc1` the Potency was “inactive”.
In the case of `c1ccc(C(=NNc2nc3ccccc3s2)c2ccccn2)cc1`, the Potency is reported as 0.13 µM (active).
With `O=C(NCCC1=CCCCC1)c1ccc(Cl)c([N+](=O)[O-])c1` the Potency was 16.4 µM (active).
With `O=C(Nc1ccncc1)c1ccc(Cl)c([N+](=O)[O-])c1` the Potency was 14.6 µM (active).
In the case of `C#CCCCCCCCCCCCCCCCC(=O)O`, the Potency is reported as “inactive”.
For `Cc1c(Cl)cccc1NC(=O)C1CCCN(c2ncnc3onc(C)c23)C1` (stereo not drawn), the Potency was 6.51 µM (active).
